# Screening results deposited in PubChem by National Center for Advancing Translational Sciences (NCATS).
# Most compounds without a hit are left out; they make up all but 11% or so of the library.
# PNC assembly inh: inhibitors of perinucleolar compartment assembly | PC3M PTB-GFP, PNC prevalence imaging, 16 h; stronger effect = lower value | activity change (PNC), negative = inhibition, % at 10 µM | 140,000 tested, 3.1% active;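 active = readout at or below -70, meaning at least 70% loss of cells showing the perinucleolar compartment, a nuclear body marking cancer cells; inconclusive = readout between -30 and a set limit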;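 also: plate controls were DMSO wells for no effect and camptothecin positive control wells for full effect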
#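 PC3M cells stably expressing PTB-GFP, 750–1000 cells/well, treated 16 h at 37 °C with compound (23 nl of library stock), in duplicate. After paraformaldehyde fixation and Hoechst stain, imaged at 20x; PNC prevalence scored by image analysis.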
# ALDH1A1 block: inhibitors of human aldehyde dehydrogenase 1A1; AID 1030; Purified ALDH1A1, NADH fluorescence, propionaldehyde substrate; P00352; Potency, µM (series often up to 75.3 µM), without a hit: at the top dose activity, negative = inhibition, actives largely listed as inhibitors; 220,000 tested, 7.3% active;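 also: potency is read from the fitted curve at half-maximal effect; plate controls were no enzyme wells and a reference inhibitor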
# Target sequence (P00352 whole entry, looked up): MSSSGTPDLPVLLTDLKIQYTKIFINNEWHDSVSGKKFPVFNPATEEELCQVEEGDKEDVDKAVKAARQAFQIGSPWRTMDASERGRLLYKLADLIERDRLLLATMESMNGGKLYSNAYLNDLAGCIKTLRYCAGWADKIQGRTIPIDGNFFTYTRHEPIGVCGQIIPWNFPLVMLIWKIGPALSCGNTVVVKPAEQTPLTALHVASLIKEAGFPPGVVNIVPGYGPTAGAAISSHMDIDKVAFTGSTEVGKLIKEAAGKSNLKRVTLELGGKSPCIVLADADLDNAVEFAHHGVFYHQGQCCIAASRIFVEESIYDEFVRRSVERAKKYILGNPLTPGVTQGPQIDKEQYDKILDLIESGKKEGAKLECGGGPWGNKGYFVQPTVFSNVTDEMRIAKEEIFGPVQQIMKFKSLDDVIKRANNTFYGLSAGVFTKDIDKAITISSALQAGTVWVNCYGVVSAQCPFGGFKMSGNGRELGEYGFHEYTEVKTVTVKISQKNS
# HPGD inh: HPGD (human) dehydrogenase inhibition | P15428 | purified HPGD, NADH fluorescence kinetic, PGE2 substrate | Potency, µM, for inactives: top-dose activity change, negative = inhibition, usual class: inhibitors | 150,000 tested, 4.3% active; also: potency is read from the fitted curve at half-maximal effect
#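 20 nM HPGD preincubated 15 min at room temperature with compound in 50 mM Tris-HCl pH 8, 0.01% Tween 20. Started with 1 mM NAD+ and 30 uM prostaglandin E2; NADH fluorescence (360/450 nm) read 5 times over 30-s intervals, last minus first.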
# IMPase Li inh: cell-permeable IMPase inhibitors with lithium potentiation; 210,000 tested, 0.35% active; CHO-M1 cells, IP1 TR-FRET (IP-One), carbachol + lithium; Potency, µM (titrated, usually from 59.4 µM), inactives show at the highest dose activity, negative = IMPase inhibition, actives largely listed as inhibitors; active = well fitted inhibition curve with a large enough effect; inconclusive = small, poorly fitted or top-dose-only effect; inactive = no such curve, though single readings can be large or run the other way;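 also: IP1 builds up when IMPase is blocked and the TR-FRET signal falls; potency is read from the fitted curve at half-maximal effect; plate controls were basal vehicle for no effect and high inhibitor control for full effect; nearly all actives have a fitted effect of over 50% in size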
#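 Steps: plate 2000 CHO-M1 cells per well and culture 16–30 h; add compound and lithium; incubate 30 min, 37C; add d2-IP1 tracer and Eu cryptate anti-IP1 antibody in lysis buffer; read after 10 min at room temperature.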
# IMPase inh: IMPase inhibition in cells | P97697 | CHO-M1 cells, IP1 accumulation, HTRF TR-FRET ratio | inhibition (IP1 accumulation), % at 46.1 µM | 120,000 tested, under 10 active; active = well fitted curve in the direction sought with a large enough effect in the signal ratio, not every such curve was filed as active; inconclusive = small, poorly fitted or top-dose-only effect, or a change in a side signal; inactive = no such curve, though single readings can be large or run the other way; the % refers to the signal ratio;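 also: cells stimulated with carbachol in lithium chloride buffer; plate controls were DMSO basal wells for no effect and reference inhibitor wells for full effect; higher means more IMPase inhibition seen as more IP1 and lower FRET ratio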
#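 Seeded CHO-M1 cells were dosed with compound at up to 46 uM, stimulated with carbachol for 30 min, then lysed in IP-One detection reagents. Higher IP1 lowers the TR-FRET signal.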
# * = called active by the depositor; ? = inconclusive; / = no result given; [ ] = another dose, or the depositor's remark. Unless noted, calls follow the shape of the dose curve; as a rule, active = well fitted inhibition curve with a large enough effect (not every such curve was filed as active); inconclusive = small, poorly fitted or top-dose-only effect, or another doubt; inactive = no such curve, though single readings can be large or run the other way. Unless noted, % is scaled to controls: 0 for no effect and ±100 for the full control effect.
SMILES,PNC assembly inh,ALDH1A1 block,HPGD inh,IMPase Li inh,IMPase inh
CC(=O)OC[C@@H]1O[C@H](CCON=C(C)C)C=C[C@@H]1OC(C)=O,/,2.9%[13.5 µM],/,/,/
CCCCC/C=C\C/C=C\C/C=C\C=C\C(=O)CCCC(=O)O,/,4.4%,-5.0%,1.4%,/
NC1=CC(=O)c2cccc3cccc1c23,104.2,1µM*,-14.5%,12.6µM*,?
CC(=O)N(Cc1ccccc1)c1ccc(C(=O)O)cc1,-85.0*,10.8%,-3.2%,-4.6%[38.3 µM],-6.4
COc1cccc(-c2csc(N3CCN(C(=O)NC45CC6CC(CC(C6)C4)C5)CC3)n2)c1,-25.5,?,-5.1%,11.4%,-0.1
CCOn1c(=O)c(-c2cccc([N+](=O)[O-])c2)[n+]([O-])c2ccccc21,?,?,?,7.3%,8.0
Fc1ccccc1Cn1nnc2c(NCc3ccccn3)ncnc21,27.8,?,-20.8%,21.1%[38.3 µM],5.7
CCc1ccc(OCc2n[nH]c(=S)n2Cc2ccccc2)cc1,/,-4.5%,/,7.5%,/
Cc1cc(Br)cnc1NC(=S)Nc1ccc(F)cc1F,/,?,/,6.9%,/
c1cncc(-c2nnc(-c3cccnc3)nn2)c1,?,11.2µM*,8.91µM*,-2.7%[38.3 µM],13.8
COc1cc(NC(=S)NC(=O)c2ccccc2C)ccc1NC(=O)c1cccs1,?,25.1µM*,?,1.7%,-6.7
COc1cc(/C=C2/C(=O)NN(c3cccc(F)c3)C2=O)ccc1OC(=O)c1ccco1,-80.6*,22.4µM*,3.98µM*,13.4%,1.6
CSc1nnc(C)c(=O)n1COC(=O)/C=C/c1ccc2c(c1)OCO2,/,?,/,1.0%,/
Clc1ccc(/C(Cc2nc3ccccc3[nH]2)=N\Nc2ccccc2)cc1,/,4.47µM*,/,13.2%,/
O=C(CCl)Nc1cccc(S(=O)(=O)N2CCCCCC2)c1,-7.4,0.708µM*,/,/,-5.3
Cc1ccc(OCC(=O)N/N=C/c2ccco2)cc1,12.6,28.2µM*,-23.5%,21.1%[38.3 µM],2.3
CC(NC(=O)c1ccc(Br)s1)C1CCCO1 (centres undefined),4.9,?,31.6µM*,45.9%[38.3 µM],3.3
COC(=O)C(C(=O)OC)[C@@H]1c2ccccc2[C@H]2C(=C[C@@H](C)[C@H]3C(=O)N(c4ccccc4)C(=O)[C@H]32)N1C(=O)OC,/,?,-4.5%,1.5%,/
O=S(=O)(c1ccc2c(c1)OCCO2)N1CCC(O)(c2ccc(Cl)cc2)CC1,-125.0*,?,-11.8%,45.5%[38.3 µM],20.2
Cc1ccc(NC(=O)CSc2nnc(CN3CCOCC3)n2C)cc1C,31.2,31.6µM*,-17.8%,0.2%,/
Cc1cc(C)cc(N=Cc2ccc([N+](=O)[O-])s2)c1,39.0,?,-9.5%,9.2%,/
CCOC(=O)c1sc(=S)n(-c2cc(OC)ccc2OC)c1N,23.4,3.16µM*,3.55µM*,20.0%[38.3 µM],-13.7
O=C(OCc1nnc(-c2ccccc2)o1)c1cc(S(=O)(=O)N2CCOCC2)c(Cl)cc1Cl,?,3.7%,7.94µM*,30.3%[38.3 µM],4.1
CCOc1cc(C(=O)N2CCN(C/C=C/c3ccccc3)CC2)cc(OCC)c1OCC,20.8,1.3%,-3.1%,-9.7%[38.3 µM],6.7
CC(=O)C1C(c2ccccc2OC(F)F)NC(=O)NC1(O)C(F)(F)F (centres undefined),8.5,7.6%,-8.6%,1.9%[38.3 µM],3.4
SMILES,PNC assembly inh,ALDH1A1 block,HPGD inh,IMPase Li inh,IMPase inh
CN(C)c1ccc(C(=O)/C=C/c2ccco2)cc1,-10.4,8.91µM*,31.6µM*,0.7%,/
O=C(c1ccco1)N1CCC2(CCN(Cc3ccccc3)CC2)CC1,/,17.8µM*,0.9%,37.2%,/
COC(=O)c1ccc2nc(NC(=O)C(C)(C)C)sc2c1,/,-3.4%,/,0.6%,/
Cc1ccc(CN2C(=O)C(O)(CC(=O)c3ccc(C)cc3)c3ccccc32)cc1 (centres undefined),/,/,/,/,5.3
CCC(=O)N1C2=C(c3ccccc3[C@@H]1CC(=O)Nc1ccc3ccccc3c1)[C@@H]1C(=O)N(c3ccccc3)C(=O)[C@@H]1[C@H](C)C2,/,-6.3%[13.5 µM],-26.9%,3.0%,/
NC(=O)c1ccc(N=Cc2ccc([N+](=O)[O-])s2)cc1,?,20µM*,-5.2%,10.3%,/
